SMN2 splice enh – SMN2 splice variant enhancement; HEK293 SMN2-luciferase splicing reporter, luminescence, 30-36 h; hit rate 2.8% among 210,000; Potency, µM (highest dose often 46.1 µM), usual class: activators; further: nearly all actives have a fitted effect of over 55% in size
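qHTS luciferase splicing reporter: luminescence rises when SMN2 exon 7 is included in transfected HEK293 cells. Compound exposure lasted 30-36 h at 37C, with 4.5 mM final sodium butyrate as control, followed by a ONE-Glo read.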
ELG1 genotox – induces genotoxicity in HEK293T cells with luciferase-tagged ELG1. HEK293T ELG1-luciferase reporter, luminescence, 16 h. Potency, µM (doses to about 46 µM), most hits filed as activators. hit rate 1.3% among 330,000; further: nearly all actives have a fitted effect of over 60% in size
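Luminescence read-out: rising ELG1-luciferase signal, reflecting elevated ELG1 protein under genetic stress, flags genotoxic compounds. Cells were treated for 16 hr at 37 °C before ONE-Glo detection.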
ELG1 DNA repair – inhibitors of ELG1-dependent DNA repair in HEK293T cells; HEK293T ELG1-luciferase reporter, luminescence, 16 h; DNA damage induced by 5-fluorouridine; Potency, µM (titrated, usually from 46.1 µM), most hits filed as inhibitors; hit rate 2.3% among 330,000; further: nearly all actives have a fitted effect of over 55% in size
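5-Fluorouridine DNA damage + compound/DMSO, 2,000 cells/well, 16 h, 37 °C/5% CO2. ONE-Glo, 30 min RT, luminescence. Readout = decrease in reporter signal.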
Rab9 promoter act – activates the Rab9 promoter; Huh7 Rab9 promoter-luciferase reporter, luminescence, 24 h; Potency, µM (series often up to 9.22 µM), usual class: activators; hit rate 2.8% among 320,000; AID 485297; further: nearly all actives have a fitted effect of over 60% in size
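Cell-based reporter: Huh7 stable for Rab9 promoter-driven luciferase, plated in reduced-serum medium with 10% FBS at 1500 cells/well, compound-treated 24 h at 37 °C, luminescence read after 10 min reagent.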
NPC1 promoter act – NPC1 promoter activation | Potency, µM (top dose mostly 9.22 µM), usual class: activators | Huh7 NPC1 promoter luciferase reporter, 24 h | hit rate 2.4% among 320,000; further: nearly all actives have a fitted effect of over 60% in size
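NPC1 promoter–luciferase Huh7 cells; 24 h compound; luminescence.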
FLuc counter – counter-screen for miR-21 project: firefly luciferase inhibitors or activators | P08659 | purified FLuc, Km substrates, luminescence inhibition | Potency, µM (doses to about 57.5 µM), most hits filed as inhibitors | hit rate 6.9% among 360,000; further: nearly all actives have a fitted effect of over 55% in size
Target sequence (P08659 whole entry, looked up): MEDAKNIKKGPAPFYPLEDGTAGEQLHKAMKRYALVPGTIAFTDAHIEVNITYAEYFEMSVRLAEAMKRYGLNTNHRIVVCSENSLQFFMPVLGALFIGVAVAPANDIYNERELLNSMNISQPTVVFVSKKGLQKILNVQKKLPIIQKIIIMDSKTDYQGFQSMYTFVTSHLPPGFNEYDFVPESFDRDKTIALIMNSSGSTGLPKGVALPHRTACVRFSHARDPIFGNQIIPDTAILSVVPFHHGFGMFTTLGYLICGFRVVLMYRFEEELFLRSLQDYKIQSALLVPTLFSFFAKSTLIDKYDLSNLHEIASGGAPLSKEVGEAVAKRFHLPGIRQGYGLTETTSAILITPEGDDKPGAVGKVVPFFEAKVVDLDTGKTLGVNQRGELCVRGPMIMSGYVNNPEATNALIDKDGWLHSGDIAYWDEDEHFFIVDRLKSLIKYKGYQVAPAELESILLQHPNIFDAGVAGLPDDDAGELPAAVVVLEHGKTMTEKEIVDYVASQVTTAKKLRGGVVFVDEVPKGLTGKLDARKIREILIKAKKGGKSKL
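Biochemical qHTS of compounds, final roughly 60 µM downward over six points, against 10 nM purified firefly luciferase using Km concentrations of substrates (10 uM D-luciferin, 10 uM ATP) in Tris acetate pH 7.5 buffer; luminescence output.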
Numbers stand for hits; - = inactive; ? = inconclusive; . = no result given; [ ] = remark or other dose. Compounds with a hit are over-represented: about 9.4% of the library has one in this group of screens. The call rests on the fitted dose curve; in most records, active means well fitted curve in the direction sought with a large enough effect; inconclusive means small, poorly fitted or top-dose-only effect, or another doubt; inactive means no such curve, though single readings can be large; an effect the other way counts as inactive or inconclusive.

SMILES	SMN2 splice enh	ELG1 genotox	ELG1 DNA repair	Rab9 promoter act	NPC1 promoter act	FLuc counter
S=C(NCc1cccnc1)Nc1cccc2ccccc12	-	-	-	-	-	-
O=C(Nc1ccc(S(=O)(=O)N2CCOCC2)cc1)c1ccc(S(=O)(=O)N2CCOCC2)cc1	.	-	-	-	-	-
COc1cc(NC(=O)CSc2nnc3n2C(C)(C)Cc2ccccc2-3)cc(OC)c1	-	-	22µM	-	-	-
CSc1ccc(/C=C/c2nc3ccccc3n2S(=O)(=O)c2ccc(Br)cc2)cc1	0.5µM	.	.	.	.	0.043µM
Cc1c(C(=O)Nc2cccc(F)c2)cnn1-c1ccccc1	.	?	?	1.4µM	1.6µM	6µM
CC(C)(C)NC[C@H](O)c1cc(O)cc(O)c1	-	.	.	.	.	.
COc1ccc(/C=N/c2nc3ccccc3n2C)cc1OC	-	-	-	-	-	0.76µM
N=C(N)SC(c1ccccc1)c1ccccc1	-[9.22 µM]	.	.	.	.	.
Cc1nn(C(=O)c2ccc(Br)cc2)c(C)c1S(=O)(=O)N1CCOCC1	.	.	.	.	.	-
CCCCN=C1NN=C(c2ccc(C)c(C)c2)CS1	14.1µM	-	?	1.58µM	2.82µM	23.9µM
COc1ccccc1Nc1nc(N)nc(CSc2nccn2C)n1	.	-	?	-	-	-
CCN(CC)CCCC(C)n1c(-c2ccccc2)nc2c(NCCO)nc(C)nc21 (centres undefined)	-	.	.	.	.	.
CCN(c1ccccc1)c1ccc2cc(S(=O)(=O)N3CCCC3)ccc2n1	.	.	.	.	.	-
COc1cc(C2CC(=O)Nc3c2c(=O)n(C)c(=O)n3C)cc(OC)c1OC (centres undefined)	.	.	.	.	.	-
N/C(=N\OC(=O)COc1ccc(Cl)cc1Cl)c1ccccn1	.	1.2µM	?	0.71µM	0.79µM	0.76µM
CCCCCCCC1=Cc2ccccc2C(C(C(C)=O)C(=O)OC)N1C(=O)OC (centres undefined)	-[9.22 µM]	.	.	.	.	.
COc1ccc(NC(C#N)c2ccc(OC)cc2)cc1 (centres undefined)	-	?	-	-	-	3.01µM
Cc1ccc(CN(Cc2ccco2)C(=O)c2ccccc2Cl)o1	-	.	.	.	.	-
COc1ccc(C2(CNC(=O)c3ccc(OC)c([N+](=O)[O-])c3)CCCCC2)cc1OC	-	-	15µM	-	-	-
Cc1cc(C(=O)COc2ccc(F)cc2Br)c(C)n1C1CC1	.	-	?	?	-	10.7µM
CC(=O)c1cccc(NC(=O)c2cnn(-c3ccccc3)c2C)c1	.	?	?	4µM	3.2µM	9.5µM
O=C(NCc1nc(-c2ccccc2)no1)c1ccco1	-	.	.	.	.	-
CO/N=C(\C(=O)N[C@@H]1C(=O)N2C(C(=O)[O-])=C(C[N+]3(C)CCCC3)CS[C@@H]12)c1csc(N)n1	-	.	.	.	.	.
COc1ccc(C)cc1NC(=O)CSc1ncc2c(n1)-c1ccc(Cl)cc1N(Cc1ccccc1)S2(=O)=O	.	.	.	.	.	-
Cc1nc(N2CCOCC2)c2c(C)c(C(=O)Nc3ccccc3C(F)(F)F)sc2n1	-	-	16µM	-	-	-
SMILES	SMN2 splice enh	ELG1 genotox	ELG1 DNA repair	Rab9 promoter act	NPC1 promoter act	FLuc counter
O=C(Nc1nccs1)c1c(O)c2c([nH]c1=O)CCCC2	.	-	?	2.2µM	?	?
COc1cccc(CNC(=O)CCc2c(C)nc3c4c(C)cc(C)nc4nn3c2C)c1	-	.	.	.	.	-
COc1cc(NC(=O)CSc2ncnc3scc(-c4ccccc4)c23)c(C(=O)O)cc1OC	-	-	-	-	-	15µM
COc1ccc(/C=N/NC(=O)c2cccc(C(=O)N/N=C/c3ccc(OC)cc3)n2)cc1	.	?	-	-	-	0.3µM
CCOC(=O)N1CCc2c(sc3c2c(=O)n(-c2ccc(F)cc2)c(=O)n3CC(=O)c2ccccc2)C1	-	.	.	.	.	-
CCOc1cc(C(=O)N2CC(=O)Nc3ccc(C)cc3C2c2ccccc2)cc(OCC)c1OCC (centres undefined)	-	.	.	.	.	-
CCOc1cc(NC(=S)NCCCN2CCOCC2)c(OCC)cc1NC(=O)C1CCCCC1	.	-	-	-	-	-
C=CCn1cnc2c(sc3nc(C)cc(C)c32)c1=O	.	?	?	-	-	17µM
COc1cc2[nH]c(C(=O)Nc3ccc4c(c3)OCCO4)cc2c(OC)c1OC	.	?	-	-	-	8.49µM
CCCc1nc2ccccc2c(C(=O)OC(C)C(=O)NCc2ccc3c(c2)OCO3)c1CC (centres undefined)	-	-	20.6µM	-	-	-
CC(=O)Nc1ccc2nc(SCC(=O)O)sc2c1	-	-	-	-	-	-
O=C(NCC1CCCO1)C(c1cccnc1)N(C(=O)Cc1cccs1)c1ccccc1 (centres undefined)	-	-	?	?	?	10.7µM
COC(=O)c1ccccc1NC(=O)Cn1nc(C)c2nn(-c3ccc(Cl)cc3)c(C)c2c1=O	.	.	.	.	.	-
CCOc1ccccc1NC(=O)c1nc2nc(C)cc(C(F)F)n2n1	.	.	.	.	.	-
CCCC(=O)Nc1nnc(S(=O)(=O)N(C)c2ccccc2)s1	.	.	.	.	.	0.85µM
O=C(N/N=C/c1ccc(-c2cccc([N+](=O)[O-])c2)o1)c1ccccc1O	-	-	?	?	-	11µM
Cc1cc2ccccc2n2c(SCC(=O)Nc3ccc(S(=O)(=O)N4CCC(C)CC4)cc3)nnc12	-	-	26µM	-	-	-
CC1CCCC(C)N1C(=O)c1cccc2c1-c1ccccc1/C2=N/O (centres undefined)	-	-	21µM	-	-	-
O=C(Nc1nnc(-c2ccccc2Cl)o1)c1ccco1	?	?	?	-	-	6µM
Cc1ccc(C(=O)/C=C\Nc2ccc(C)c(C)c2)cc1	11µM	?	?	1.6µM	2µM	2.1µM
COc1cc(CCC(=O)Nc2ccc(Cl)c(C(F)(F)F)c2)cc(OC)c1OC	-	-	?	-	-	-
COc1cc(/C=C(\C#N)c2nc3ccccc3[nH]2)ccc1OC(=O)c1ccco1	35µM	?	?	?	-	0.95µM
O=C(CSC1=NCCN1)Nc1ccccc1	-[9.22 µM]	.	.	.	.	.
CCCCNC(=O)Nc1nnc(-c2ccc(OCC)cc2)o1	-	-	-	-	-	-
O=C(CN1CCCN(Cc2ccccc2Cl)S1(=O)=O)Nc1ccc2c(c1)OCCO2	.	.	.	.	.	-
SMILES	SMN2 splice enh	ELG1 genotox	ELG1 DNA repair	Rab9 promoter act	NPC1 promoter act	FLuc counter
Cc1cc(C(=O)COc2ccc(F)cc2Br)c(C)n1C	-	-	?	-	-	21.3µM
COCCCNC(=O)C1CCCN(c2nn3cc(-c4ccc(C)cc4)nc3s2)C1 (centres undefined)	.	.	.	.	.	8.5µM
Cc1cc(C(=O)CSc2nc3ccccc3c(=O)n2C)c(C)n1CC1CCCO1 (centres undefined)	-	-	?	-	-	?
Cc1ccc(N/N=C/c2c(O)cc(C)oc2=O)cc1	-	-	-	-	-	13.5µM
CN(C(=O)c1cccnc1)c1nnc(-c2ccccn2)s1	.	?	?	?	?	19µM
Cc1cccc(-n2ccnc2SCC(=O)Nc2cccc3ccccc23)c1	.	.	.	.	.	-
